Data published in PubChem BioAssay (NCI).
“And” between values parts separate entries of the source, which are not always exact repeats. Identical values can stand only once. Compounds without any hit were thinned out: in the full panel of roughly 83,000, 20% have a hit.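 For each line, cells grew in 96-well plates with the test compound present at a single concentration for 48 hours.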 The source holds several records for some structures; these can differ, active in one and inactive in another. The source made the active and inactive calls. The calls were made as follows: active = growth percent below 10; inactive = the rest.

Each compound was assayed on HL-60(TB) leukemia (assay: NCI-60 one-dose screen, 48 h (100 = growth as untreated, 0 = no growth, -100 = all killed)). Settings: 10 µM unless noted.
`COc1ccc(Cc2cc(-c3ccccc3)nn(Cc3ccccc3)c2=O)cc1OC` was tested, and the growth was 25.8% (inactive).
In the case of `N#Cc1c(-c2ccc(Cl)cc2)nc(NN=Cc2cccc(O)c2)nc1N1CCOCC1`, the growth is reported as 66.6% (inactive).
In the case of `CC[C@@]1(O)C(=O)OCc2c1cc1n(c2=O)Cc2cc3c(CN(C)C)c(O)ccc3nc2-1`, the growth is reported as -7.06% (active) and -36.1% (active).
`NNCCc1ccccc1` was tested, and the growth was 107% (inactive) and 98.2% (inactive).
For `COC(=O)C(CSC(c1ccccc1)(c1ccccc1)c1ccccc1)NC(=O)C(CC(N)=O)NC(=O)OCc1ccccc1` (stereo not given), the growth was -7.75% (active).
With `N#Cc1c(-c2ccc(Cl)cc2)nc(SCC(=O)NC2=NN=C(c3ccccc3)CS2)[nH]c1=O` the growth was 4.11% (active).
For `Nc1ccccc1Nc1ccccc1`, the growth was 23.5% (inactive) and 11.2% (inactive).
`C#CC(=O)Nc1cccc(Nc2nc3c(c(NCc4ccccc4)n2)CCCC3)c1` was tested, and the growth was -25.5% (active).
For `CC(C)CC1NC(=O)C(CC(C)C)N(CO)C1=O` (stereo not given), the growth was 106% (inactive).
For `COc1cnc2c(c1)C(=O)c1c-2n(CCCN2CCNCC2)c(=O)c2cc(F)ccc12`, the growth was -25% (active).
`O=C(Nn1c2c(sc1=Nc1ccccc1)C(=O)c1ccccc1C2=O)c1cc2ccc1CCc1ccc(cc1)CC2` was tested, and the growth was 91.6% (inactive).
`COc1cc(-c2nc(-c3ccc(-c4nc5ccc(F)cc5[nH]4)cc3)no2)cc(OC)c1OC` was tested, and the growth was 13.4% (inactive).
With `O=C1CC(c2cccc(-c3cccnc3)c2)=Nc2ccc(Br)cc2N1` the growth was 41.6% (inactive).
In the case of `O=C1NC(=C(Cl)Cl)/C(=N/S(=O)(=O)N2CCC(C3(C(F)(F)F)N=N3)CC2)N1`, the growth is reported as 77% (inactive).
With `COc1ccc(C2=CC(c3ccc(OC)cc3Br)N3C=CSC3=N2)cc1` (stereo not given) the growth was 61.4% (inactive).
For `CCN(CC)c1ccc2nc3ccc(=[N+](CC)CC)cc-3oc2c1`, the growth was -12.7% (active).
`CC(=O)NC1C(O[C@H]2C[C@H]3[C@@H]4CC=C5C[C@@H](O)CC[C@]5(C)[C@H]4CC[C@]3(C)[C@H]2[C@H](C)C(=O)CCC(C)C)OCC(O)C1O` (stereo not given in full) was tested, and the growth was 10.1% (inactive).
With `CC(=O)Nc1nc(C)c(C(=O)NNC=O)s1` the growth was 104% (inactive).
For `O=C(Nc1ccc(Oc2cccc(F)c2)c(Cl)c1)c1cccnc1`, the growth was 12.1% (inactive).
For `O=C(Nc1ccc(-c2nc(N3CCOCC3)c3cccn3n2)cc1)Nc1cccnc1`, the growth was 12% (inactive).
For `Cc1ccc(S(=O)(=O)N2C/C(=C\c3cc(F)cc(F)c3)C(=O)/C(=C/c3cc(F)cc(F)c3)C2)cc1`, the growth was 10.9% (inactive).
In the case of `COc1ccc(C2=NN(C(=O)c3cc(OC)c(OC)c(OC)c3)C(c3ccc(Cl)cc3)C2)cc1OC` (stereo not given), the growth is reported as -54% (active).
For `C[C@@H](Oc1cc(C(=O)Nc2ccc(C(=O)N3CCN(C)CC3)cc2)nnc1N)c1c(Cl)ccc(F)c1Cl`, the growth was 88.3% (inactive).
For `CN1CCN(c2ccc(NC(=O)c3nc4ccc5[nH]ncc5c4c4c3CCCC4)cc2C(F)(F)F)CC1`, the growth was 28% (inactive).
For `OC(c1cc(-c2ccc(C(F)(F)F)cc2)nc(C(F)(F)F)c1)C1CCCCN1` (stereo not given), the growth was -47.6% (active) and -72.8% (active) and 36.6% (inactive).
`CC(=O)Nc1ccc2c(c1)Cc1cc(F)ccc1-2` was tested, and the growth was 66.8% (inactive).
With `N#Cc1ncc(-c2cc(F)c(F)c(F)c2)c(NC2CCCCCC2)n1` the growth was 108% (inactive).
With `O=C(c1ccccc1)C(Cl)C(Cl)c1ccccc1` (stereo not given) the growth was 25.2% (inactive).
In the case of `COc1cc2nc(-c3ccc(C(F)(F)F)cc3)cc(OCCCN3CCCCC3)c2cc1OC`, the growth is reported as 25% (inactive).
`COc1ccc(-c2c3c(N)c4c(nc3nc3c2c(C)nn3-c2ccccc2)CCCCC4)cc1` was tested, and the growth was 49.3% (inactive).
In the case of `NS(=O)(=O)c1cc2c(cc1Cl)NC(C(Cl)Cl)NS2(=O)=O` (stereo not given), the growth is reported as 91.5% (inactive) and 105% (inactive).
In the case of `Cc1cc(NCc2cc(Nc3ccnc4cc(Cl)ccc34)ccc2F)nc(N2CCSCC2)n1`, the growth is reported as -61.4% (active).
`C=C1C(=O)O[C@H]2[C@H]1CC/C(COC(=O)OC/C1=C/CC[C@@]3(C)O[C@H]3[C@H]3OC(=O)[C@@H](CN(C)C)[C@@H]3CC1)=C\CC[C@@]1(C)O[C@@H]21` was tested, and the growth was -43% (active).
`CCCNc1ccc(C2=NCCCN2)cc1` was tested, and the growth was 95.5% (inactive).
With `COc1ccc(C(O)c2ccccc2)cc1` (stereo not given) the growth was 102% (inactive).
In the case of `COC(=O)c1c2c(c(C)[n+]([O-])c1C)C(=O)C(NCc1ccc(O)cc1)=CC2=O`, the growth is reported as -8.85% (active).
In the case of `CCOC(=O)C1=NN(c2ccccc2)C(=O)/C1=C\N1C(=O)CC(=O)NC1=S`, the growth is reported as 101% (inactive).
For `COc1cc(CC#N)c([N+](=O)[O-])cc1OC`, the growth was 92.6% (inactive).
For `Nc1nc2c(nnn2C2CC(O)C(CO)O2)c(=O)[nH]1` (stereo not given), the growth was 28.4% (inactive).
In the case of `N=C1C(c2nc(-c3ccc(Br)cc3)cs2)=C(O)CN1Cc1cccnc1`, the growth is reported as 72.4% (inactive).
